Measured values reported in PubChem BioAssay (NCATS).
Results filed as inconclusive are left out. A number with no mark means an inactive call. Activity calls are given as the source filed them. Calls follow the shape of the dose curve; as a rule, active = well fitted inhibition curve with a large enough effect; inconclusive = small, poorly fitted or top-dose-only effect; inactive = flat fitted curve, though single readings scatter.

These compounds were tested against Voltage-gated inwardly rectifying potassium channel KCNH2 (Homo sapiens) (UniProt Q12809) (assay: qHTS Assay for Small Molecule Inhibitors of the Human hERG Channel Activity (AID 588834;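 also: lower thallium flux fluorescence means stronger hERG block; nearly all actives have a fitted effect of over 50% in size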; as to activity change, negative = inhibition: top concentration of the series differs between compounds)). Conditions: U2OS BacMam hERG, FluxOR thallium flux fluorescence; series mostly up to 46.1 µM; activity change, negative = inhibition: at the top concentration.
In short: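 hERG-BacMam U2OS, 2000 cells/well; 0.7X FluxOR loading 1 hr RT dark; cpd ~10 min 37 °C; stim buffer; FDSS fluorescence 2 min @ 1 s; AC50 Hill fit.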
% is scaled to controls: 0 for no effect and ±100 for the full control effect; potency is read from the fitted curve at half-maximal effect.

Chain of Voltage-gated inwardly rectifying potassium channel KCNH2 (Homo sapiens) (Q12809 whole entry, looked up): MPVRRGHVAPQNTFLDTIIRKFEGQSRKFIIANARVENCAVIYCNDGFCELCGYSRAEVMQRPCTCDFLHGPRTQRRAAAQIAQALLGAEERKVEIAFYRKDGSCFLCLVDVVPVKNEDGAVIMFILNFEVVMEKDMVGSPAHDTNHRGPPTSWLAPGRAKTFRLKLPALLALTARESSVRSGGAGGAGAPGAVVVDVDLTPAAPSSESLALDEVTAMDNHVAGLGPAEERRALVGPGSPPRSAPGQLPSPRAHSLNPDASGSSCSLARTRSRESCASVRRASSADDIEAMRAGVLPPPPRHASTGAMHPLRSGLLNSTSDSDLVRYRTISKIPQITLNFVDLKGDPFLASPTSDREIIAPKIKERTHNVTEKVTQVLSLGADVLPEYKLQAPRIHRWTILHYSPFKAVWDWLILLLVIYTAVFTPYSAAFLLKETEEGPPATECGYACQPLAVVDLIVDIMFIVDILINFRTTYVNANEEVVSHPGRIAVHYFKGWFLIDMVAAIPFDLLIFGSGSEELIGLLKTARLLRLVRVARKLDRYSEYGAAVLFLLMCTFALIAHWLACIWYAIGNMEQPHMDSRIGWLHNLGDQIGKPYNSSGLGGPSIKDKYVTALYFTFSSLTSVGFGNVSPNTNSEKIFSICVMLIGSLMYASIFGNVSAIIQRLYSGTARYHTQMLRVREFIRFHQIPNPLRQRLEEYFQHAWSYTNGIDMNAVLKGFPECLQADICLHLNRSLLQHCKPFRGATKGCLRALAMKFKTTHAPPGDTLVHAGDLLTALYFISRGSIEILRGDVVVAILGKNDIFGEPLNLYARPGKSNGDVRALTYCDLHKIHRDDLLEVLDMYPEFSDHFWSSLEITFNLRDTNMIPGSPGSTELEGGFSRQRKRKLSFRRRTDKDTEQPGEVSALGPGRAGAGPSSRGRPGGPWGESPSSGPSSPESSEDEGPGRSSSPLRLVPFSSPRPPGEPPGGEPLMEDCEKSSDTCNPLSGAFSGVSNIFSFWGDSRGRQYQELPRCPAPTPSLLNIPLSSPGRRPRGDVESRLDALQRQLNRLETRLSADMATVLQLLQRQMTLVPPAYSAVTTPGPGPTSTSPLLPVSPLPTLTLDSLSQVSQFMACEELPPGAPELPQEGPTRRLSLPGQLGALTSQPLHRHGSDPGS

Structure (SMILES)	Potency	activity change, negative = inhibition
C=C[C@]1(C)C[C@@H](OC(=O)CSCCN(CC)CC)[C@]2(C)[C@H](C)CC[C@]3(CCC(=O)[C@H]32)[C@@H](C)[C@@H]1O	2.24 µM (active)	–
COc1ccc(/C=C/C(=O)O)cc1	–	18.6%
Cc1nc(NS(=O)(=O)c2ccc(N)cc2)nc(C)c1Br	–	-4.3%
CCC(Cc1c(I)cc(I)c(O)c1I)C(=O)O (stereo not drawn)	–	0.941%
NCC[C@H](O)C(=O)N[C@@H]1C[C@H](N)[C@@H](O[C@H]2O[C@H](CN)[C@@H](O)[C@H](O)[C@H]2O)[C@H](O)[C@H]1O[C@H]1O[C@H](CO)[C@@H](O)[C@H](N)[C@H]1O	–	4.07%
COc1c(O[C@@H]2O[C@H](CO)[C@@H](O)[C@H](O)[C@H]2O)cc2c(c1OC)-c1ccc(SC)c(=O)cc1[C@@H](NC(C)=O)CC2	–	5.55% [at 20.6 µM]
Cn1cc(NC(=O)c2cc(NC(=O)c3cc(NC=O)cn3C)cn2C)cc1C(=O)NCCC(=N)N	–	21.5%
CC1(C)S[C@@H]2[C@H](NC(=O)C3(N)CCCCC3)C(=O)N2[C@H]1C(=O)O	–	-1.44%
Cc1cc(-c2ccc(N=Nc3c(S(=O)(=O)O)cc4cc(S(=O)(=O)O)cc(N)c4c3O)c(C)c2)ccc1N=Nc1c(S(=O)(=O)O)cc2cc(S(=O)(=O)O)cc(N)c2c1O	–	16.9%
C=CC(=O)O	–	-8.9%
C[C@@H]1C[C@H]2[C@@H]3C[C@H](F)C4=CC(=O)C=C[C@]4(C)[C@@]3(Cl)[C@@H](O)C[C@]2(C)[C@H]1C(=O)COC(=O)C(C)(C)C	–	-2.65%
CCOc1ccc(S(=O)(=O)O)c2cccnc12	–	11.7%
CC(C)NCC(O)COc1ccccc1-n1cccc1 (stereo not drawn)	14.1 µM (active)	–
